Only some compounds are listed: those with a hit (about 2.7% of all), similar ones and a draw of the others.
HIF-2a inh = inhibitors of HIF-2a; AID 624352; inhibition, % at 18.8 µM; actives 0.72% (n = 360,000); 786-0 RCC cells HIF-2a reporter, luciferase luminescence, overnight;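 active = inhibition of the luminescence signal of 40% or more relative to plate controls, in a single-dose primary screen at 18.75 µM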
Shn3 3UTR inh = Schnurri-3 reporter inhibition in Clone20 osteoblasts; inhibition, % at 12.5 µM; actives 0.52% (n = 360,000); Clone20 osteoblast Shn3 3'UTR firefly luciferase, 24 h;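 active = mean inhibition of at least 75% with every replicate also reaching 75%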;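 note: 0% = median of neutral control wells and 100% = pilot-screen positive control compound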
Peg3 prom inh = inhibitors of Peg3 promoter | HeLa PEG-Prom luciferase reporter, luminescence, overnight | inhibition, % at 20 µM | actives 1.7% (n = 360,000);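 active = inhibition of at least 50% at 20 µM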
KKLEB cytotox = reduces viability of KKLEB cystic fibrosis airway cells; activity change (cytotoxicity), % at 5 µM; KKLEB CF airway cells viability, ATPlite luminescence, overnight; active compounds read low; cells stimulated with P. aeruginosa culture filtrate; actives 0.36% (n = 360,000);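 active = corrected activity change at or below -50% at 5 µM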
CF NFkB inh = cystic fibrosis NF-kB activation inhibition; KKLEB NF-kB-GFP reporter, PAF-induced, GFP fluorescence overnight; actives 0.86% (n = 360,000); inhibition, % at 5 µM;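 active = at least 50% inhibition at 5 µM, scaled per plate between neutral and stimulator controls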;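 note: PAF is a Pseudomonas aeruginosa culture filtrate used as stimulus; plate controls were PAF-stimulated DMSO wells for no effect and unstimulated DMSO wells for full effect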
MITF TRPM1 inh = MITF TRPM1 promoter inhibition in SK-MEL-5 cells; SK-MEL-5 TRPM1 promoter luciferase, 24 h; actives 0.83% (n = 330,000); inhibition, % at 12.5 µM;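 active = mean inhibition across replicates of 60% or more, whatever share of single replicates reaches that level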
Mdm2-MdmX confirm = Mdm2/MdmX (human) interaction inhibition, confirmed | shares compounds with HIF-2a inh | SaOS-2 split-luciferase Mdm2/MdmX complementation, luminescence | inhibition, % at 8 µM | actives 99% (n = 740);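 active = mean inhibition of the luminescence signal across two replicates at or above 26 percent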
Target sequence (O15151 whole entry, looked up): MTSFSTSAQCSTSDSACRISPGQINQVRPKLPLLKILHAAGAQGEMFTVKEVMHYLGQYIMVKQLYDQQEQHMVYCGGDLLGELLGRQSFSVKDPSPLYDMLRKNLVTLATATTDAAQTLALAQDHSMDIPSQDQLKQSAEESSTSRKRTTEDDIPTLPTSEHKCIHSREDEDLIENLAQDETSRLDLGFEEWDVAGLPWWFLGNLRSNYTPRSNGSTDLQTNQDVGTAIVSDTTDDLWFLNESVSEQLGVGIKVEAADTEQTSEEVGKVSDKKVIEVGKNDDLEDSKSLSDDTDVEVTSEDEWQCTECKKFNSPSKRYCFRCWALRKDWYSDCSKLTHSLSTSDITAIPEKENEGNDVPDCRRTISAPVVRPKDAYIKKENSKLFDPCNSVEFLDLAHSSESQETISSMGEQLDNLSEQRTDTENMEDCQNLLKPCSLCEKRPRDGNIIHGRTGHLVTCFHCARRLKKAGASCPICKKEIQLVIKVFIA
Target sequence (Q00987 whole entry, looked up): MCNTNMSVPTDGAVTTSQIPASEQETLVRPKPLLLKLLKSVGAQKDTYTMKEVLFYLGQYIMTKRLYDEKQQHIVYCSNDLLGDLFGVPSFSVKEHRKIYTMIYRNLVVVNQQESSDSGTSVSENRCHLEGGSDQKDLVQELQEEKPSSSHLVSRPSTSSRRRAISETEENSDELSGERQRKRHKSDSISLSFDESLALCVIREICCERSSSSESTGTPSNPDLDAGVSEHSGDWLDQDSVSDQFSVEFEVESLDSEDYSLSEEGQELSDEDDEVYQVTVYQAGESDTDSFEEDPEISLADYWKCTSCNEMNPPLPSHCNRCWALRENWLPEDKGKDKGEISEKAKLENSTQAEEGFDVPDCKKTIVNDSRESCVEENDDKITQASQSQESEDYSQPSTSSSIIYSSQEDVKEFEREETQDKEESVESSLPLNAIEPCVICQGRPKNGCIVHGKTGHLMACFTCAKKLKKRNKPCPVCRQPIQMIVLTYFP
HIF-2a inh conf = HIF-2a inhibition, single concentration confirmation; shares compounds with HIF-2a inh; 786-0 RCC cells, HIF-2a luciferase reporter luminescence, overnight; inhibition, % at 18.8 µM; actives 56% (n = 1,800); AID 651580;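 active = mean inhibition across four replicates of at least 40 percent at the single tested concentration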
HIF-1a cs = HIF-1a inhibition counter-screen for HIF-2a hits; actives 72% (n = 1,800); MiaPaCa-2 HIF-1a luciferase reporter, desferoxamine, overnight; inhibition, % at 18.8 µM; shares compounds with HIF-2a inh;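 active = mean inhibition of the reporter signal across four replicates at the single tested dose of 50% or more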
* marks the source's active call; other numbers are inactive results; . = not tested or not shown.

SMILES | HIF-2a inh | Shn3 3UTR inh | Peg3 prom inh | KKLEB cytotox | CF NFkB inh | MITF TRPM1 inh | HIF-2a inh conf | HIF-1a cs | others
Cc1cc(C)cc(OCC(=O)NCC2CCCO2)c1 (stereo unspecified) | 52* | 51 | 45 | 0 | 13 | 9 | 69* | 70*
COC(=O)COc1ccc(S(=O)(=O)N2CCN(c3ccccc3F)CC2)cc1C | 53* | -57 | 7 | -9 | 2 | 3 | 5 | -7
CCCCCCc1cc2cc(/C(N)=N/NC(=O)c3ccncc3)c(=O)oc2cc1O | 9 | 17 | 20 | -2 | 22 | 9 | . | .
N#Cc1ccc(/C=C/C(=O)c2ccccc2)cc1 | 87* | 31 | 98* | 1 | 17 | 6 | -63 | 65*
O=C(Nc1cccc(NC(=O)c2cc([N+](=O)[O-])ccc2Cl)n1)c1cc([N+](=O)[O-])ccc1Cl | 84* | 43 | 93* | -13 | -6 | 32 | 25 | 102* | Mdm2-MdmX confirm=100*
CCCCC[C@@H]1[C@@H]2C(=C(OCC)C[C@@H]3C(=O)N(c4ccccc4)C(=O)[C@H]23)[C@H](c2ccccc2)N1S(=O)(=O)c1ccc(C)cc1 | 4 | 7 | 11 | -5 | -13 | . | . | .
COc1ccc(NC(=O)CCS(=O)(=O)c2ccccc2Cl)cc1S(=O)(=O)Nc1ccc(Cl)cc1 | 44* | 7 | 28 | -9 | -10 | 1 | 17 | 68*
N=c1c2c(-c3ccccc3)c(-c3ccccc3)n(Cc3ccco3)c2ncn1CCCN1CCOCC1 | 7 | 20 | 99* | 0 | 22 | 3 | . | . | Mdm2-MdmX confirm=102*
COc1cccc(NC(=O)c2cc3c(=O)n4ccccc4nc3n(CC(C)C)c2=N)c1 | -10 | 5 | -8 | 10 | -13 | 60 | . | . | Mdm2-MdmX confirm=36*
COc1ccc(C(CC(=O)c2ccc(C)cc2)C(C#N)C#N)cc1OC (stereo unspecified) | 56* | 60 | 93* | -89* | 102* | 21 | 36 | 105*
CCN1CCCC1CNC(=O)C1CCN(Cc2nc(-c3cccc(Br)c3)oc2C)CC1 (stereo unspecified) | 66* | -12 | 91* | -22 | 20 | 59 | 19 | 104*
CC(C)c1ccc(/C=C(\c2nc3ccccc3[nH]2)S(=O)(=O)c2ccccc2)cc1 | 90* | 92* | 104* | -68* | 93* | 87* | 98* | 104* | Mdm2-MdmX confirm=103*
Clc1ccc(-n2ncc3c(N4CCCCCC4)ncnc32)cc1 | 66* | 66 | 24 | -52* | -22 | 71* | 84* | 102*
O=C(O)c1cccc(-c2nnn(Cc3ccccc3Cl)n2)c1 | 65* | -9 | 28 | -5 | -8 | 56 | 63* | -38
COC(=O)c1nn(-c2ccc3c(c2)OCO3)cc1O | -222 | -11 | -126 | 1 | -10 | -50 | . | .
CC1(C)CCC[C@]2(C)C(CS(=O)c3ccccc3)=C(C=O)CC[C@@H]12 (stereo partly specified) | 10 | -14 | 18 | 1 | 7 | -6 | . | .
Cc1ccc(F)c(S(=O)(=O)NC(=O)C2(C)CCN2C(=O)CC(c2ccccc2)c2ccccc2)c1 (stereo unspecified) | 5 | -12 | 5 | -10 | 2 | . | . | .
COc1ccc(S(=O)(=O)N2Cc3ccccc3CC2C(=O)O)cc1 (stereo unspecified) | 8 | 7 | 10 | 14 | -3 | 8 | . | .
CCc1ccc(-c2nc(CS(=O)CC(=O)NCc3ccco3)c(C)o2)cc1 (stereo unspecified) | 70* | 26 | 46 | 16 | -25 | 35 | 22 | 69*
COc1cc(OC)nc(-n2ncc(Br)c(Br)c2=O)n1 | 92* | 97* | 104* | -94* | 91* | 93* | 100* | 106*
COc1ccc(CNC(=O)COC(=O)CCCOc2ccc(Cl)cc2Cl)cc1 | 43* | -16 | 11 | -1 | 12 | 3 | 29 | 20
O=S(=O)(CC(CN1CCCCC1)N1CCCCC1)c1ccc2ccccc2c1 (stereo unspecified) | 62* | 52 | 109* | -59* | 97* | 75* | 21 | 104*
CCN(CC)CCNC(=O)c1ccc(NC(=O)Cc2ccc(OC)c(S(=O)(=O)N3CCOCC3)c2)cc1 | 0 | -7 | -16 | 18 | -9 | 1 | . | .
CC(C)[C@H](NC(=O)c1ccco1)C(=O)Nc1ccc(N2CCCCCC2)cc1 | -1 | -30 | 6 | 6 | 6 | . | . | .
CCOC(=O)c1sc(NC(=O)c2cc3c(s2)CCC(C)C3)nc1C (stereo unspecified) | 48* | 9 | 24 | 3 | 3 | 72* | 45* | -3
SMILES | HIF-2a inh | Shn3 3UTR inh | Peg3 prom inh | KKLEB cytotox | CF NFkB inh | MITF TRPM1 inh | HIF-2a inh conf | HIF-1a cs | others
NC(=O)c1cccc2ccccc12 | 15 | . | 20 | -3 | -7 | -6 | . | .
O=C(CCl)N(Cc1ccccc1)c1ccccc1 | 28 | 17 | 40 | -46 | 70* | 29 | . | . | Mdm2-MdmX confirm=103*
O=c1[nH]c2ccc(Br)cc2c(=O)o1 | 44* | -12 | 9 | 1 | -18 | . | 45* | 8
O=C(C[C@H]1C(=O)N(CCc2ccccc2)C[C@@H]1c1ccccc1)Nc1ccccc1 | 6 | -5 | 7 | -14 | 20 | . | . | .
Clc1ccc(OCCN2CCOCC2)cc1Cl | -52 | -12 | -34 | 1 | 3 | -11 | . | .
Cc1cccc2sc(NC(=O)[C@@H]3CCCN3C(=O)c3cccs3)nc12 | 14 | 10 | -4 | 7 | -13 | 10 | . | .
CC1=CC(C)(C)Nc2ccc(OC(=O)c3ccco3)cc21 | 81* | 9 | 46 | 2 | 24 | 8 | 83* | 92*
O=[N+]([O-])c1ccc(NC(=S)NCCc2ccccc2)cc1 | -156 | 65 | -102 | -12 | 4 | -12 | . | .
COC(=O)c1ccc(Sc2nnnn2-c2ccccc2)c([N+](=O)[O-])c1 | 40* | 15 | 36 | -9 | 44 | 53 | 4 | -14
COc1ccc(OC)c(S(=O)(=O)ON2C(=O)c3ccccc3C2=O)c1 | 57* | 56 | 54* | 0 | -10 | 31 | 60* | 23
Cc1cc2c(OCC(O)CNCc3ccco3)cccc2[nH]1 (stereo unspecified) | 10 | 2 | 15 | 0 | 4 | -2 | . | .
COc1ccc(CCNC(=O)CSc2nc3ccsc3c(=O)n2Cc2ccccn2)cc1OC | -42 | 18 | -50 | 1 | -5 | . | . | .
CC(C)(C)NCC(=Cc1ccccc1)C(=O)c1ccccc1 | 80* | 97* | 101* | -13 | 4 | 98* | 99* | 107*
COCc1c(C#N)c(NCCc2ccc(F)cc2)nc(C)c1[N+](=O)[O-] | 5 | 19 | 19 | 0 | -11 | 9 | . | .
